# Assay: probe aCHRDL2 binding to arrayed compounds – biochemical, biotinylated probe, 635/667 nm fluorescence, primary screen (AID 1100)
# Settings: small-molecule microarray, higher = more signal
row,Compound,composite z-score
1,CO[C@H]1COC(=O)CC=C[C@@H](C)COC(=O)[C@H]2CCCN2C(=O)CC=C[C@H]1C,-1.16
2,CC(C)=CCCC(C)=CCON=C1[C@H]2CCn3c(=O)n(-c4ccccc4)c(=O)n3[C@H]2[C@H](O)[C@@H]2O[C@H]12,-0.55
3,COc1ccc(O[C@H]2C=C[C@@H](c3ccccc3)O[C@@H]2COC(=O)NCc2cccc3ccccc23)cc1,0.173
4,C#CCCCON=C1[C@H]2CCn3c(=O)n(Cc4cc5c(cc4Cl)OCO5)c(=O)n3[C@H]2[C@H](O)[C@@H]2O[C@H]12,-0.648
5,COC(=O)[C@@H]1CC[C@H](C)[C@@H](c2ccc(C)cc2)N1C(=O)c1ccc(C=NOC[C@@H](O)[C@H]2O[C@@H]3OC(C)(C)O[C@@H]3[C@H]2O)cc1,-0.357
6,CCOC(=O)[C@H](CC(C)C)NC(=O)CCC1CC(OC(=O)NCc2ccc3c(c2)OCO3)CC2(CCCC(COC(=O)NCCc3ccc(Cl)cc3)O2)O1 (stereo partly specified),-0.514
7,CCOC(=O)[C@H](Cc1ccccc1)NC(=O)CCC1CC(OC(=O)NCCc2ccc(F)cc2)CC2(CCCC(COC(=O)NCCOc3ccccc3)O2)O1 (stereo partly specified),-0.442
8,CC(C)=NOC(C)CN1CCCc2nc(C)c(C)cc21 (stereo unspecified),-0.696
9,CCOC(=O)[C@H](Cc1ccccc1)NC(=O)CCC1CC(OC(=O)NCc2ccc3c(c2)OCO3)CC2(CCCC(COC(=O)NCCOC)O2)O1 (stereo partly specified),-0.49
10,CC(CCC(=O)OC[C@H]1O[C@H](C#Cc2ccccc2)C=C[C@@H]1Oc1ccc(C)cc1)=NO[C@H](C)c1cn([C@@H]2COC[C@H]2O)nn1,-0.383
11,CCN1C(C)=C(C(=O)OC)[C@@H](c2ccccc2)N2C(=O)[C@](O)(C(=O)OC)CC(C(C)=O)=C12,-0.745
12,CCOC(=O)CCN1C(=O)[C@H]2[C@H]3[C@H](O)[C@H](O)CC(=NO[C@@H]4O[C@H](CO)[C@@H](O)[C@H](O)[C@H]4O)[C@H]3CC[C@H]2C1=O,-0.141
13,CCC1=NOC(CCC2CC(OC(=O)NCc3cccc4c3OCO4)CC3(CCCC(COC(=O)NCCc4ccc(Cl)cc4)O3)O2)C1 (stereo unspecified),-0.341
14,CC(C)=CCCC(C)=CCON=C1C[C@@H](O)[C@@H](O)[C@@H]2[C@@H]3C(=O)N(C4CCCCC4)C(=O)[C@@H]3CC[C@H]12,-0.304
15,COC(=O)[C@@H]1CC[C@H](C)[C@@H](c2ccc(C)cc2)N1C(=O)c1ccc(C=NO[C@@H](C)c2cc(-c3c(C)cc(C)cc3C)no2)cc1,-0.144
16,CCN1C(=O)[C@H]2[C@H]3[C@H](O)[C@H](O)CC(=NO[C@H](C)c4cn([C@@H]5COC[C@H]5O)nn4)[C@@H]3CC[C@H]2C1=O,-0.593
17,CC(C)=NOC[C@@H](O)[C@H]1O[C@@H]2OC(C)(C)O[C@@H]2[C@H]1O,-0.364
18,COc1ccc(COC(=O)NN=C2C[C@@H](O)[C@@H](O)[C@@H]3[C@@H]4C(=O)N(C[C@@H]5CCCO5)C(=O)[C@@H]4CC[C@@H]23)cc1,-0.241

row,Compound,composite z-score
1,COc1ccc(O[C@H]2C=C[C@@H](c3ccccc3)O[C@@H]2CON=C(C)CCN2CCCc3nc(C)c(C)cc32)cc1,-0.156
2,CCc1cc2c(nc1CC)CCN(CCC(C)=NOCC[C@@H]1C=C[C@H](OC(C)=O)[C@@H](COC(C)=O)O1)C2,0.343
3,CCOC(=O)[C@H](CC(C)C)NC(=O)CCC1CC(OC(=O)NCCc2ccc(F)cc2)CC2(CCCC(COC(=O)NCCCN3CCCC3=O)O2)O1 (stereo partly specified),-0.509
4,COc1ccc(COC(=O)NN=C2C[C@@H](O)[C@@H](O)[C@@H]3[C@@H]4C(=O)N(Cc5ccc6c(c5)OCO6)C(=O)[C@@H]4CC[C@H]23)cc1,1.41
5,CC(CCN1CCCCc2nc(C)c(C)cc21)=NOC[C@@H](O)[C@H]1O[C@@H]2OC(C)(C)O[C@@H]2[C@H]1O,-1.02
6,O=C1[C@H]2CCn3c(=O)n(-c4ccccc4)c(=O)n3[C@H]2[C@H](O)[C@@H]2O[C@H]12,-0.438
7,CC(C)=NO[C@H](C)c1cn([C@@H]2COC[C@H]2O)nn1,-0.607
8,CC(CCN1CCc2nc(-c3ccccc3)c(-c3ccccc3)cc2C1)=NO[C@@H](C)c1cc(-c2c(C)cc(C)cc2C)no1,0.77
9,CC(C)CN1CCc2nc(-c3ccccc3)c3c(c2C1)CO[C@@H](C)C3,-0.291
10,CCOC(=O)CCN1C(=O)[C@H]2[C@H]3[C@H](O)[C@H](O)CC(=NOCC=C(C)CCC=C(C)C)[C@@H]3CC[C@H]2C1=O,-0.202
11,CON=C[C@@H](OC)[C@H](C)C=CCC(=O)OC,-0.165
12,CCOC(=O)CCN1C(=O)[C@H]2[C@H]3[C@H](O)[C@H](O)CC(=NO[C@@H]4O[C@H](CO)[C@@H](O)[C@H](O)[C@H]4O)[C@@H]3CC[C@H]2C1=O,-0.573
13,CC(CCN1CCCc2nc(C)c(C)cc21)=NO[C@H](C)c1cn([C@@H]2COC[C@H]2O)nn1,-0.519
14,CC(C)(C)N1C(=O)[C@H]2[C@H]3[C@H](O)[C@H](O)CC(=NOC[C@@H](O)COCc4ccco4)[C@H]3CC[C@H]2C1=O,0.708
15,CCOC(=O)CCN1C(=O)[C@H]2[C@@H]3C(=CC[C@H]2C1=O)C(=O)[C@H]1O[C@H]1[C@H]3O,-0.291
16,COc1ccc(COC(=O)NN=C2C[C@@H](O)[C@@H](O)[C@@H]3[C@@H]4C(=O)N(C[C@@H]5CCCO5)C(=O)[C@@H]4CC[C@H]23)cc1,1.26
17,CCN1C(=O)[C@H]2[C@H]3[C@H](O)[C@H](O)CC(=NOCC(C)C)[C@H]3CC[C@H]2C1=O,-0.621
18,CC(C)=CCCC(C)=CCON=C1C[C@@H](O)[C@@H](O)[C@@H]2[C@@H]3C(=O)N(Cc4ccc5c(c4)OCO5)C(=O)[C@@H]3CC[C@H]12,-0.257
